The target of experiment [1] is Glutathione peroxidase 1 (Homo sapiens) (UniProt P07203). Kind of experiment: Primary qHTS Assay for Inhibitors of Recombinant Selenoprotein Glutathione Peroxidase 1 (GPX1) (AID 1845191). Also: nearly all actives have a fitted effect of over 65% in size. As to activity, negative = inhibition: % is scaled to controls: 0 for no effect and ±100 for the full control effect. In short, it runs like this: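 GPX1 10 nM, GR 100 nM, GSH 1 mM, NADPH 0.5 mM, CHP 0.5 mM (final). 30-min cpd preincubation, RT. Ex340/Em450 read t=0, t=15 min.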
Glutathione peroxidase 1 (Homo sapiens), sequence (P07203 whole entry, looked up): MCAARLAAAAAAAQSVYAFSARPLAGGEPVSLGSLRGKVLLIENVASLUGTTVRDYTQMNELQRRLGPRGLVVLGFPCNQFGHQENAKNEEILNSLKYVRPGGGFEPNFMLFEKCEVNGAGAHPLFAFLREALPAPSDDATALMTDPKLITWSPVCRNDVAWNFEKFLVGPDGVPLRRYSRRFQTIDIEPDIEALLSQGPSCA
(Quantitative high-throughput screening tests each substance at several concentrations.)

Experiment [2] concerns the target Phospholipid hydroperoxide glutathione peroxidase GPX4 (Homo sapiens) (UniProt P36969). Kind of experiment: Primary qHTS Assay for Inhibitors of Recombinant Selenoprotein Glutathione Peroxidase 4 (GPX4) (AID 1845192). Also: nearly all actives have a fitted effect of over 65% in size. As to activity change, negative = inhibition: series mostly up to about 50 µM; % is scaled to controls: 0 for no effect and ±100 for the full control effect. The gist of the method: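 qHTS, GR-coupled: GPX4 200 nM + cpd 30 min RT → GSH 1 mM, NADPH 0.5 mM, GR 100 nM → CHP 0.5 mM start; fluor 340/450 at t0 and t15 min; no-enzyme wells as control.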

Experiment [3] concerns the target Luciferin 4-monooxygenase (Photinus pyralis) (UniProt P08659). As to the kind of experiment: Primary firefly luciferase (FLuc) qHTS assay for identification of artifact compounds. (AID 1845220). Also: nearly all actives have a fitted effect of over 60% in size.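 As to activity change, negative = inhibition: series mostly up to about 54 µM; plate controls were DMSO vehicle for no effect and no enzyme for full effect.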 In short, it runs like this:
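Reaction readout was CCD-imaged luminescence, taken 5 min after adding 10 nM purified firefly enzyme to compound-treated wells holding 10 uM luciferin and ATP in pH 7.6 buffer.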

Experiment [4] can be described thus: Primary fluorescence-based thiol-reactive (MSTI) qHTS assay for identification of artifact compounds. (AID 1845221). Also: nearly all actives have a fitted effect of over 65% in size. Also: potency is read from the fitted curve at half-maximal effect.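 As to activity change, negative = thiol reactive: series mostly up to about 54 µM; thiol-reactive compounds lower the probe fluorescence signal.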 The gist of the method:
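Curve-fitted percent inhibition (4-parameter Hill) derived from fluorescence, Ex 525/Em 598 nm, scaled with Acetyl-MSTI and MSTI; 1 h incubation at room temperature.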

Experiment [5] has as its system Nanoluciferase (engineered Oplophorus gracilirostris luciferase). As to the kind of experiment: Primary Nanoluciferase (NLuc) qHTS assay for identification of artifact compounds. (AID 1845222).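 Also: NLuc secreted into diluted conditioned medium of S16 cells; series mostly up to about 54 µM.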 The gist of the method:
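Concentration-response data were obtained by luminescence after 5 min with Nano-Glo substrate at 1:100. The enzyme was diluted S16 NLuc-expressing cell medium, preincubated with compound for 15 min at RT. Curves were fitted with a 4-parameter Hill model.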

Experiment [6] can be described thus: Primary redox qHTS assay for identification of artifact compounds. (AID 1845223).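 Also: 0% = DMSO and 100% = reference compound.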 The gist of the method: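 Redox-cycling detection via DTT (250 uM final) oxidation coupled to Amplex Red (25 uM)/HRP (250 mU/mL) in HBSS. 15 min preincubation plus 30 min after DTT, room temperature. Ex/Em 525/598 nm; 4-parameter Hill fit against DMSO and 10 uM DA3003.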

The record followed here is PubChem BioAssay (NCATS).

Values without a mark were called inactive. Records with an inconclusive call do not appear. Activity calls are given as the source filed them. Calls follow the shape of the dose curve; as a rule, active = well fitted curve in the direction sought with a large enough effect; inconclusive = small, poorly fitted or top-dose-only effect, or another doubt; inactive = no such curve, though single readings can be large; an effect the other way counts as inactive or inconclusive. Where a SMILES comes first, the peptide text is derived from it. Bridges are numbered along the chain shown (N, C = ends). [ ]: non-standard residue; d: D form. The star is where a group is joined. X1 = CCC(C)C(N)C1=NC(C(=O)*)CS1; dOrn = NCCC[C@@H](N)C(=O)O

Phospholipid hydroperoxide glutathione peroxidase GPX4 (Homo sapiens), sequence (P36969 whole entry, looked up): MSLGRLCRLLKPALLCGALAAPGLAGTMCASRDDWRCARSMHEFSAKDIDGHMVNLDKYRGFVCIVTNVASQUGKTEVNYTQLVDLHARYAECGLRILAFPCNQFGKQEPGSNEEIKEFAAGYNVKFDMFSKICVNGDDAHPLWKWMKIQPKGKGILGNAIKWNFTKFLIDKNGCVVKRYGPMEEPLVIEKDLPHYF

For `CC1CC(O)CC(C)(C)C1(O)CCO` (centres undefined), the Potency entry in experiment [1], in experiment [2], in experiment [3], in experiment [4], in experiment [5] and in experiment [6] was “inactive” each time.
Regarding `C[C@@H]1CC[C@]2(C(=O)O)CC[C@]3(C(=O)O)C(=CCC4[C@@]5(C)CC[C@H](O[C@@H]6O[C@@H](C)[C@H](O[C@@H]7O[C@H](CO)[C@@H](O)[C@H](O)[C@H]7O)[C@@H](O)[C@H]6O)C(C)(C)C5CC[C@]43C)C2[C@H]1C` (some centres undefined), the Potency entry in experiment [1], in experiment [2], in experiment [3], in experiment [4], in experiment [5] and in experiment [6] was “inactive” in each case.
Turning to `C[C@@H]1O[C@@H](OC[C@H]2O[C@@H](OCCc3ccccc3)[C@H](O)[C@@H](O)[C@@H]2O)[C@H](O)[C@H](O)[C@H]1O`, the Potency entry in experiment [1], in experiment [2], in experiment [3], in experiment [5] and in experiment [6] was “inactive” in each case. Besides, in experiment [4], the Potency is 2.6 µM (active).
As for `CC(C)CC1(C(=O)OCc2ccc(O[C@@H]3O[C@H](CO)[C@@H](O)[C@H](O)[C@H]3O)cc2)CC(=O)OC(C(=O)O)CC(=O)OCC2OC(O1)C(OC(=O)/C=C/c1ccc(O)cc1)C(O)C2O` (some centres undefined), the Potency entry in experiment [1] and in experiment [2] was “inactive” in each case. Moreover, the activity change, negative = inhibition in experiment [3] is 3.35% [at 11.6 µM]. For the same compound, the activity change, negative = thiol reactive in experiment [4] is 14.7% [at 11.5 µM]. In addition, the activity, negative = inhibition in experiment [5] was -4.21% [at 11.6 µM]. Also, in experiment [6], the redox activity (% of DA3003) is 23.6% [at 11.5 µM].
For `C/C=C1\[C@H](O[C@@H]2O[C@H](CO)[C@@H](O)[C@H](O)[C@H]2O)OC=C(C(=O)OC)[C@H]1CC(=O)OC`, the Potency entry in experiment [1], in experiment [2], in experiment [3], in experiment [4], in experiment [5] and in experiment [6] was “inactive” in each case.
`C[C@@H](O)[C@H](N)C(=O)N1CCC[C@H]1C(=O)N1CCC[C@H]1C(=O)N[C@H](C(N)=O)[C@@H](C)O` (H-TPPT-NH2): in experiment [1], the outcome was “inactive [at 9.52 µM]”. In addition, the activity change, negative = inhibition in experiment [2] was 2.51% [at 9.73 µM]; in experiment [3], 3.24% [at 11.6 µM]. Also, the activity change, negative = thiol reactive in experiment [4] is -5.11% [at 11.5 µM]. In addition, the activity, negative = inhibition in experiment [5] was 4.97% [at 11.6 µM]. Besides, in experiment [6], the redox activity (% of DA3003) was 17.6% [at 11.5 µM].
On to `CC(C)[C@H]1CCC(CO)=C[C@@H]1/C=C(\CO)C(=O)O`, for which the Potency entry in experiment [1], in experiment [2], in experiment [3], in experiment [4], in experiment [5] and in experiment [6] was “inactive” throughout.
Take `CCC(C)C(N)C1=NC(C(=O)N[C@@H](CC(C)C)C(=O)N[C@H](CCC(=O)O)C(=O)N[C@H](C(=O)N[C@H]2CCCCNC(=O)[C@H](CC(N)=O)NC(=O)[C@@H](CC(=O)O)NC(=O)[C@H](Cc3cnc[nH]3)NC(=O)[C@@H](Cc3ccccc3)NC(=O)[C@H]([C@@H](C)CC)NC(=O)[C@@H](CCCN)NC2=O)[C@@H](C)CC)CS1` (some centres undefined) (X1-L[dE]IK[dOrn]I[dF]H[dD]N; lactam 4-C): the Potency result in experiment [1], in experiment [2], in experiment [3], in experiment [4], in experiment [5] and in experiment [6] was “inactive” each time.
Regarding `O=C(O)Cc1nn(Cc2nc3cc(C(F)(F)F)ccc3s2)c(=O)c2nccnc12`, the Potency result in experiment [1], in experiment [2], in experiment [3], in experiment [4], in experiment [5] and in experiment [6] was “inactive” each time.
Turning to `O=C(/C=C/c1ccc(O)cc1)OC[C@H]1O[C@@H](OC(=O)/C=C/c2ccccc2)[C@H](O)[C@@H](O)[C@@H]1O`, the Potency result in experiment [1], in experiment [2], in experiment [3], in experiment [5] and in experiment [6] was “inactive” throughout. Further, the Potency in experiment [4] is 11.6 µM (active).
As to `O=C(CCO[C@@H]1O[C@H](CO)[C@@H](O)[C@H](O)[C@H]1O)c1ccc(O)cc1`, the Potency entry in experiment [1], in experiment [2], in experiment [3], in experiment [4], in experiment [5] and in experiment [6] was “inactive” each time.
As to `CC1(C)CC[C@]2(C(=O)O)CC[C@]3(C)C(=CCC4[C@@]5(C)C[C@@H](O)[C@H](O)C(C)(C)C5CC[C@]43C)[C@@H]2[C@@H]1O` (some centres undefined), the Potency entry in experiment [1], in experiment [2], in experiment [3], in experiment [4], in experiment [5] and in experiment [6] was “inactive” throughout.
With `O=C1NCc2nc3ccccc3c(=O)n2C1Cc1c[nH]c2ccccc12` (centres undefined), the Potency result in experiment [1], in experiment [2], in experiment [3], in experiment [4], in experiment [5] and in experiment [6] was “inactive” each time.
In the case of `C[C@@H]1O[C@@H](O[C@H]2[C@H](O[C@H]3CC[C@@]4(C)C(CC[C@]5(C)C4CC=C4[C@@H]6CC(C)(C)CC[C@]6(C(=O)O)CC[C@]45C)[C@]3(C)CO)OC[C@H](O)[C@@H]2O)[C@H](O)[C@H](O[C@@H]2OC[C@@H](O)[C@H](O)[C@H]2O)[C@H]1O` (some centres undefined), the Potency entry in experiment [1] and in experiment [2] was “inactive” throughout. In experiment [3], the outcome was “inactive [at 11.6 µM]”. For the same compound, in experiment [4], the activity change, negative = thiol reactive was 366% [at 11.5 µM]. In addition, the activity, negative = inhibition in experiment [5] was 0.957% [at 11.6 µM]. The redox activity (% of DA3003) in experiment [6] is 0.416% [at 11.5 µM].
Regarding `C[C@@H]1CC[C@H]2C(C)(C)[C@H](O)[C@H](O)C[C@]2(C)[C@@]12Cc1c(O)cc3c(c1O2)CNC3=O`, the Potency entry in experiment [1], in experiment [2], in experiment [3], in experiment [4], in experiment [5] and in experiment [6] was “inactive” throughout.
For `OC[C@H]1O[C@@H](Oc2ccc3c(c2)OC[C@H]2c4cc5c(cc4O[C@@H]32)OCO5)[C@H](O)[C@@H](O)[C@@H]1O`, the Potency result in experiment [1], in experiment [2], in experiment [3], in experiment [4], in experiment [5] and in experiment [6] was “inactive” throughout.
Turning to `C=C1CC2[C@]3(C)C(=C(O)C(=O)[C@@]2(C)[C@]2(C(=O)OC)C(=O)C(C)OC(=O)[C@@]12C)C(C)(C)C(=O)CC3O` (some centres undefined), the Potency result in experiment [1], in experiment [2], in experiment [3], in experiment [4], in experiment [5] and in experiment [6] was “inactive” each time.
For `C=C(C(=O)O)C1CCC(C)C2CCC(=O)OC2(C)C1` (centres undefined), the Potency result in experiment [1], in experiment [2], in experiment [3], in experiment [5] and in experiment [6] was “inactive” in each case. In addition, the Potency in experiment [4] is 11.9 µM (active).
With `C=CC1(C)C=C2C(=O)CC3C(C)(C)CCCC3(C(=O)O)C2(O)CC1` (centres undefined), the Potency result in experiment [1], in experiment [2], in experiment [3], in experiment [4], in experiment [5] and in experiment [6] was “inactive” each time.
